Cruzain inh Det = blocks cruzain activity in presence of Triton detergent; P25779; purified cruzain, Z-FR-AMC fluorescence, 0.01% Triton; Potency, µM, inactives show max response, negative = inhibition, hits mostly inhibitors; 0.43% of 200,000 active; AID 1478;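 note: plate controls were neutral wells for no effect and buffer without enzyme for full effect; nearly all actives have a fitted effect of over 40% in size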
Target sequence (P25779 123-467 limits assumed): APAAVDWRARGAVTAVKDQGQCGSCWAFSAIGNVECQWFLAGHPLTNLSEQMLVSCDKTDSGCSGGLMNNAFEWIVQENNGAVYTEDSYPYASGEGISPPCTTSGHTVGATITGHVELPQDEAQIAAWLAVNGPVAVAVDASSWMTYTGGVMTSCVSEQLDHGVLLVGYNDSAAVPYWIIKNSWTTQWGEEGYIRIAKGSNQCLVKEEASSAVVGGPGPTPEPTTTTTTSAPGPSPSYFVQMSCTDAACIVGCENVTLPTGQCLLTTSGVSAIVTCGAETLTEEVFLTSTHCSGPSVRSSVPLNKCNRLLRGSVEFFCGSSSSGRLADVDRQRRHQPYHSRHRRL
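Enzyme 1.5 nM, Z-FR-AMC 2 uM, NaOAc 100 mM pH 5.5, DTT 5 mM, Triton X-100 0.01%; 15 min RT compound preincubation; kinetic ex360/em450, 60 s delta.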
Cruzain inh noDet = blocks cruzain activity in detergent-free assay | 2.3% of 200,000 active | P25779 | purified cruzain, Z-FR-AMC fluorescence, no detergent | Potency, µM, for the others: max response, negative = inhibition, actives largely listed as inhibitors;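 note: plate controls were enzyme without inhibitor for no effect and buffer without enzyme for full effect; nearly all actives have a fitted effect of over 40% in size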
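Detergent-free condition (0.00005% Triton X-100) in acetate buffer pH 5.5 with DTT. 1.5 nM enzyme and compound were pre-mixed 15 min, then 2 uM Z-FR-AMC substrate added; reaction progress from fluorescence change between first and third reads (60 s).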
* hit, by the source's call; ? = inconclusive. An excerpt weighted towards active compounds, which were near 2.6% of everything screened. Calls come from the whole dose curve; as a rule, active = well fitted curve in the direction sought with a large enough effect; inconclusive = small, poorly fitted or top-dose-only effect, or another doubt; inactive = no such curve, though single readings can be large; an effect the other way counts as inactive or inconclusive. Potency is the fitted concentration of half-maximal effect.

SMILES	Cruzain inh Det	Cruzain inh noDet
Cc1nn(-c2nc3ccccc3s2)c(N)c1-c1ccccc1	-1.3%	?
COc1ccc(-n2c(C)cc(-c3csc(N)n3)c2C)cc1	-2.5%	20µM*
COc1ccc(N/N=C(/C)c2cnnc(-c3ccccc3)n2)cc1	-14.7%	15.8µM*
COc1ccccc1N=Cc1nc(-c2ccccc2)oc1OC(C)=O	25.1µM*	20µM*
O=C(Nc1nnc(COc2ccc(Cl)cc2)s1)c1ccc([N+](=O)[O-])cc1	4.4%	-9.3%
CCOC(=O)c1cc([N+](=O)[O-])sc1NC(=O)c1ccc(S(=O)(=O)N2CC3(C)CC2CC(C)(C)C3)cc1 (stereo unspecified)	-2.5%	3.98µM*
O=C(NC1CCCCC1)N1CCCC(c2nc3ccccc3[nH]2)C1 (stereo unspecified)	?	5.01µM*
CC(=O)O[C@H]1CC[C@@]2(C)C(=CC[C@@H]3[C@@H]4CC[C@H](c5cc(C(F)(F)F)n(C(C)=O)n5)[C@]4(C)CC[C@@H]32)C1	-10.7%	-7.8%
COc1cc(NC(=O)CCCc2nnc3n(CC(C)C)c(=O)c4sccc4n23)cc(OC)c1	-1.4%	-13.7%
O=C(CSc1nc(-c2ccccc2)nc2ccccc12)Nc1nccs1	-2.1%	?
COC(=O)c1c(-c2ccccc2)csc1NC(=O)c1c(-c2ccccc2)noc1C	-2.8%	20µM*
COc1cc(-c2noc(C3CC(=O)N(c4cc(C)ccc4C)C3)n2)cc(OC)c1OC (stereo unspecified)	-3.2%	?
Cc1ccc(OCCCN(C)C)c(Br)c1	1.9%	3.3%
Cc1cc(C)nc(N/N=C/C2=C(N3CCOCC3)C(=C\c3ccc(Cl)cc3)/CC2)n1	-9.6%	-20.7%
CCOc1ccc(S(=O)(=O)N2CCN(c3cc(Cl)ccc3Cl)CC2)c2ccccc12	-1.7%	10µM*
O=C(NNC(=O)c1cc2cc3ccccc3nc2s1)c1ccc(F)cc1	?	10µM*
CCNc1sc(C(=O)c2cccs2)c(N)c1-c1nc2ccccc2s1	2.6%	7.94µM*
Nc1nnnn1/N=C/c1ccccc1OCc1ccc(Cl)cc1Cl	14.1µM*	15.8µM*
Cc1ccsc1/C=C1/SC(N2CCOCC2)=NC1=O	-6.4%	-0.5%
COc1ccc(NC(=O)/C=C/c2cc(Br)ccc2OC)cc1	-4.7%	-2.3%
COc1cc(OC)cc(C(=O)NCC(=O)OCC(=O)NC(C)(C)C)c1	-1.2%	2.4%
O=C(CC1N=C2c3ccccc3N=C(SCC(=O)Nc3cccc(Cl)c3)N2C1=O)NCc1cccs1 (stereo unspecified)	-12.7%	-5.1%
CC(=O)c1c(N2CCN(Cc3ccccc3)CC2)[nH]c(-c2ccccc2)nc1=S	-10.7%	10µM*
Cc1oc(-c2cccc(Cl)c2)nc1CS(=O)(=O)CC(=O)NC(C)CCc1ccccc1 (stereo unspecified)	-7.9%	?
CCCCn1c(SCC(=O)NCc2ccco2)nc2c(sc3ccccc32)c1=O	-1.8%	10µM*
SMILES	Cruzain inh Det	Cruzain inh noDet
O=C(CSc1ccc(Cl)cc1)Nc1ccc(-c2nc3ccccc3[nH]2)cc1	?	20µM*
CCOC(=O)Cn1nnnc1CN(Cc1ccc(OC)cc1)Cc1cc2cc(C)ccc2[nH]c1=O	-8.5%	?
Cc1nc(C)c(-c2csc(NCc3ccco3)n2)s1	-7.2%	-7.6%
CC(C)CCn1c(=O)c2sccc2n2c(CCCC(=O)NCCc3ccccc3)nnc12	-8.6%	?
O=C1c2ccccc2C(Nc2ccc(Cl)cn2)N1c1cccnc1 (stereo unspecified)	1.0%	-4.3%
CCOC(=O)c1c(NC(=O)/C=C/c2ccc3c(c2)OCO3)sc(C)c1C	3.0%	1.8%
COc1ccccc1N(CC(=O)Nc1cc(C)cc(C)c1)S(C)(=O)=O	-3.6%	-6.9%
O=C(N/N=C\c1ccc(-c2ccc([N+](=O)[O-])cc2)o1)c1ccc2c(c1)OCO2	-1.1%	7.94µM*
CCc1ccc(-c2cc(C)no2)cc1S(=O)(=O)N1CCN(c2cccc(Cl)c2)CC1	-3.0%	25.1µM*
CCOC(=O)c1noc2ncn(CC(=O)Nc3ccccc3OC)c(=O)c12	-0.5%	?
O=c1cc(CN2CCN(c3cccc(Cl)c3)CC2)c2cc(O)c(-c3ccccc3)cc2o1	3.8%	7.94µM*
CCC(=O)N1CCc2cc(S(=O)(=O)NC(Cc3ccccc3)C(=O)Nc3cccc(OC)c3)ccc21 (stereo unspecified)	-0.8%	2.2%
O=C(Nc1ccccc1)c1cn(-c2ccccc2)nc1-c1ccccc1	-4.8%	29.0%
CC#N	1.9%	-8.6%
Cc1ccc(C(C)C)c2oc(=O)cc(-c3ccc(-c4ccc(C(F)(F)F)cc4)cc3)c12	1.0%	?
O=C(Nc1cccc(NC(=O)c2ccc(-c3ccc(Br)cc3)o2)c1)c1ccco1	-7.0%	31.6µM*
O=C(NC(=S)Nc1ccccc1N1CCCCC1)c1ccc(-c2cccc([N+](=O)[O-])c2)o1	2.3%	5.01µM*
CCc1cc2cc(C)ccc2nc1SCC(=O)Nc1cc(C)on1	1.6%	-12.1%
Cc1cc2ccccc2n2c(SCC(=O)Nc3cccc(C(F)(F)F)c3)nnc12	-1.4%	4.6%
Cc1ccc(-c2c(CN3CCN(c4cccc(C)c4)C(C)C3)csc2C)cc1 (stereo unspecified)	-1.3%	15.1%
COC(=O)CSc1nc2cc(OC)ccc2cc1C#N	-3.1%	-10.4%
CC(=O)NCCC(=O)Nc1cccc(S(=O)(=O)N(C)c2ccccc2)c1	0.7%	-3.5%
CCCCc1ccc(/C=C2/C(=O)ON=C2c2ccccc2)s1	-14.7%	-5.8%
O=c1cc[nH]c(=S)[nH]1	4.4%	0.4%
N#Cc1c(NCCN)nc(NCc2ccccc2)c2c1CCN(Cc1ccccc1)C2	-1.3%	7.94µM*
SMILES	Cruzain inh Det	Cruzain inh noDet
CC1(C)CC2CC(C)(CN2S(=O)(=O)c2ccc(C(=O)Nc3ccc(S(=O)(=O)N4CCOCC4)cc3)cc2)C1 (stereo unspecified)	-5.4%	-1.8%
COc1ccccc1-c1cc(Nc2ccn[nH]2)ncn1	3.5%	-16.2%
Cc1ccc(NC(=S)NC(NC(=O)c2ccco2)C(Cl)(Cl)Cl)cc1 (stereo unspecified)	4.47µM*	15.0%
O=C(N/N=C/C=C/c1ccccc1)c1cc2c(ccc3ccccc32)o1	?	10µM*
Oc1c(C(Nc2nc3ccccc3s2)c2ccco2)ccc2cccnc12 (stereo unspecified)	0.8%	7.94µM*
COc1ccc(CCNC(=O)Cn2c(-c3ccc(F)cc3)cc(C(C)=O)c2C)cc1OC	-0.4%	-5.3%
CCCCNc1nc2c(c(=O)n(Cc3ccc(Cl)cc3)c(=O)n2C)n1C	-7.4%	2.1%
Cc1cccc2cc(C#N)c(SCC(=O)NCC3CCCO3)nc12 (stereo unspecified)	2.4%	-16.1%
Oc1ccccc1Nc1nc2ccccc2n2nnnc12	-3.6%	?
Cn1c(=NC(=O)c2ccc(S(=O)(=O)N3CCCc4ccccc43)cc2)sc2cc(S(C)(=O)=O)ccc21	-5.5%	-11.2%
CCc1ccccc1N(CC)C(=O)c1cc2c(s1)-c1ccccc1SC2	-9.7%	-9.4%
CCC1(CCSC(=N)N)C(=O)NC(=O)NC1=O	4.0%	0.7%
COc1ccccc1NC(=O)C1=C(C)NC(SCC(=O)c2ccccc2)=C(C#N)C1c1ccco1 (stereo unspecified)	-3.7%	15.8µM*
COc1ccc(O)c(/C=N/NC(=O)c2ccc(OCc3cccc(Br)c3)cc2)c1	-3.8%	7.94µM*
CN(C)c1ccc(CN(Cc2ccco2)C(=O)COc2ccc(F)cc2)cc1	-6.4%	?

Screening results deposited in PubChem by National Center for Advancing Translational Sciences (NCATS).
